In the supplement of paper PMC10646978:
± gives the standard deviation.

Tests used:
Conditions in all cases: modulator concentration 10 µM
[1] = system: RAW-Dual (murine macrophage reporter line); assay: NF-kB reporter (SEAP) activity fold change vs agonist alone; higher = enhanced NF-kB activity
Procedure, shortened: (§1)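 In 384-well plates holding 50 000 RAW-Dual murine macrophage reporter cells per well, compound at 10 μM final was pre-incubated for 1 hour at 37 °C, after which a PRR agonist was added overnight. Supernatant SEAP read with QUANTI-Blue at 620 nm absorbance reported NF-κB, and Lucia luciferase read with QUANTI-Luc luminescence reported IRF. Fold change values come from dividing each reporter signal by the mean of agonist-only control wells on the same plate, averaged over replicate plates with propagated errors.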

[2] = system: RAW-Dual (murine macrophage reporter line); assay: IRF reporter (Lucia luciferase) activity fold change vs agonist alone; higher = enhanced IRF activity
Procedure, shortened: as §1

[3] = system: RAW-Dual (murine macrophage reporter line); assay: viability score (confluency relative to resting cells, overnight) (fraction); higher = more viable, active = viable (0.7 or more)
Procedure, shortened: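 RAW-Dual macrophages in 384-well plates were treated overnight with compound at 10 μM final. IncuCyte imaging recorded confluency, and IncuCyte software built two confluency masks across every imaged well. The viability score expresses confluency relative to resting cells and was judged against a cutoff, which a compound met only if both masks exceeded 70% of resting cells.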

[4] = agonist: CpG ODN 1826 0.5 ug/mL

Row | Compound | NF-kB reporter [1, 4] | NF-kB reporter ([1]; agonist: LPS 0.1 ug/mL) | NF-kB reporter ([1]; agonist: MPLA […]) | IRF reporter ([2]; agonist: 3'3'-cGAMP 10 ug/mL) | IRF reporter ([2]; agonist: LPS 0.1 ug/mL) | IRF reporter ([2]; agonist: MPLA […]) | viability score [3]
1 | CCN(CC)Cc1ccc(Nc2ccnc3cc(Cl)ccc23)cc1O.Cl.Cl | 0.998 ± 0.1 | 0.874 ± 0.065 | 0.908 ± 0.085 | 0.988 ± 0.055 | 1.09 ± 0.19 | 1.04 ± 0.16 | 1.04 (active)
2 | Clc1cccc(C=Nc2ccc(N=Cc3cccc(Cl)c3Cl)cc2)c1Cl | 0.979 ± 0.081 | 1.08 ± 0.07 | 1 ± 0.04 | 0.815 ± 0.059 | 1.05 ± 0.056 | 1.09 ± 0.12 | 1 (active)
3 | COc1ccc(CCNC(=O)NCc2nn(C3CCCC3)c3c2CCCC3)cc1 | 0.854 ± 0.037 | 1.04 ± 0.12 | 1.12 ± 0.08 | 0.726 ± 0.057 | 1.13 ± 0.18 | 1.15 ± 0.27 | 0.983 (active)
4 | O=c1c2ccccc2n(Cc2nc(-c3ccc(F)c(F)c3)no2)c(=O)n1C1CC1 | 0.84 ± 0.076 | 1.21 ± 0.096 | 0.923 ± 0.11 | 0.995 ± 0.074 | 1.04 ± 0.074 | 1.07 ± 0.15 | 0.971 (active)
5 | CCN(CC)c1ccc(C=C(C#N)C#N)c(OC(C)=O)c1 | 1.07 ± 0.064 | 0.895 ± 0.065 | 0.884 ± 0.057 | 0.76 ± 0.034 | 0.995 ± 0.069 | 0.977 ± 0.12 | 1.01 (active)
6 | CCOC(=O)C1=C(C)OC(N)=C(C#N)C1c1ccc(O)c(OCC)c1 (stereo not drawn) | 1.19 ± 0.075 | 1.04 ± 0.064 | 1.07 ± 0.099 | 0.939 ± 0.038 | 1.31 ± 0.12 | 1.16 ± 0.11 | 1.01 (active)
7 | C=CCNC(=O)c1cccc(Br)c1 | 0.781 ± 0.061 | 0.962 ± 0.18 | 0.982 ± 0.097 | 0.933 ± 0.044 | 1.11 ± 0.19 | 1.09 ± 0.24 | 1.03 (active)
8 | O=C1c2ccccc2C(=O)c2c1ccc(O)c2O | 1.03 ± 0.098 | 1.06 ± 0.054 | 1.02 ± 0.027 | 0.948 ± 0.084 | 0.949 ± 0.039 | 0.978 ± 0.076 | 0.999 (active)
9 | CCN(CC)C(=O)C(=Cc1ccc(Br)cc1)NC(=O)c1ccccc1OC | 1.06 ± 0.084 | 1.09 ± 0.11 | 1.09 ± 0.075 | 1.14 ± 0.028 | 1.61 ± 0.25 | 1.28 ± 0.12 | 1.01 (active)
10 | CN1[C@@H]2CC[C@H]1C[C@@H](OC(c1ccccc1)c1ccccc1)C2.CS(=O)(=O)O | 0.95 ± 0.13 | 1.19 ± 0.5 | 1.48 ± 0.23 | 0.438 ± 0.013 | 0.934 ± 0.35 | 1.53 ± 0.15 | 
11 | Br.O=S(=O)(c1ccc(-c2csc(Nc3ccc(Br)cc3)n2)cc1)N1CCCCC1 | 0.859 ± 0.072 | 1.08 ± 0.088 | 0.988 ± 0.034 | 0.938 ± 0.16 | 1.01 ± 0.042 | 0.926 ± 0.11 | 1 (active)
12 | COC(=O)C1=C(C)NC(C)=C(C(=O)OC(C)(C)CN(C)CCC(c2ccccc2)c2ccccc2)C1c1cccc([N+](=O)[O-])c1.Cl (stereo not drawn) | 0.167 ± 0.023 | 0.807 ± 0.17 | 1.98 ± 1 | 0.132 ± 0.0065 | 1.69 ± 0.37 | 2.85 ± 0.23 | 0.96 (active)
13 | CCOC(=O)[C@H](CCc1ccccc1)N[C@H]1CCc2ccccc2N(CC(=O)O)C1=O.Cl | 1.07 ± 0.083 | 0.961 ± 0.17 | 0.987 ± 0.021 | 0.947 ± 0.054 | 0.935 ± 0.076 | 0.967 ± 0.14 | 0.999 (active)
14 | O=C1C(CCS(=O)c2ccccc2)C(=O)N(c2ccccc2)N1c1ccccc1 (stereo not drawn) | 0.833 ± 0.042 | 0.955 ± 0.076 | 0.954 ± 0.056 | 1.01 ± 0.068 | 1.22 ± 0.2 | 1.31 ± 0.44 | 1.02 (active)
15 | O=S1(=O)N=C(SCc2ccccc2)Nc2ccc(Cl)cc21 | 0.76 ± 0.059 | 0.913 ± 0.067 | 1.16 ± 0.11 | 0.718 ± 0.074 | 1.08 ± 0.12 | 1.11 ± 0.3 | 1.02 (active)
16 | C=CCNC(N)=S | 1.37 ± 0.2 | 1 ± 0.32 | 0.931 ± 0.077 | 0.898 ± 0.027 | 1.06 ± 0.4 | 0.986 ± 0.17 | 1.01 (active)
17 | CC(C)(Oc1ccc(CCNC(=O)c2ccc(-c3ccc(Cl)cc3)o2)cc1)C(=O)O | 1.09 ± 0.087 | 1.03 ± 0.078 | 0.976 ± 0.062 | 0.942 ± 0.067 | 1.39 ± 0.22 | 1.08 ± 0.1 | 1.01 (active)
18 | C=CCn1c(S)nnc1-c1cc(OC)c(OC)c(OC)c1 | 0.986 ± 0.076 | 1.05 ± 0.084 | 0.988 ± 0.11 | 0.97 ± 0.041 | 1.14 ± 0.18 | 1.08 ± 0.12 | 1.03 (active)
19 | CN1CCN(CCOc2cc(OC3CCOCC3)c3c(Nc4c(Cl)ccc5c4OCO5)ncnc3c2)CC1 | 0.135 ± 0.02 | 1.48 ± 0.29 | 1.99 ± 0.11 | 0.395 ± 0.012 | 0.597 ± 0.13 | 0.983 ± 0.17 | 0.886 (active)
20 | COc1cc2c(cc1OC)C(=S)NC1(CCCC1)C2 | 0.886 ± 0.33 | 0.985 ± 0.12 | 0.941 ± 0.1 | 0.962 ± 0.04 | 1.04 ± 0.16 | 1.28 ± 0.23 | 0.596 (inactive)
21 | CC1Cc2ccccc2N1C(=O)c1cc2n(n1)CCCO2 (stereo not drawn) | 0.962 ± 0.076 | 0.949 ± 0.06 | 1.09 ± 0.12 | 0.903 ± 0.054 | 1.39 ± 0.082 | 1.44 ± 0.15 | 0.985 (active)
22 | COC(=O)CNC(c1ccccc1)c1cc(Br)ccc1NC(=O)c1ccccc1Cl (stereo not drawn) | 0.675 ± 0.059 | 1.08 ± 0.092 | 0.963 ± 0.091 | 1 ± 0.037 | 1.78 ± 0.17 | 1.59 ± 0.16 | 1.01 (active)
23 | CC(=O)C(C(=O)Nc1ccc(F)cc1)C(c1ccc(Cl)cc1Cl)C(C#N)C#N (stereo not drawn) | 0.894 ± 0.054 | 0.93 ± 0.057 | 0.915 ± 0.093 | 0.903 ± 0.04 | 1.1 ± 0.075 | 1.02 ± 0.26 | 1.01 (active)
24 | CC(=O)Nc1nc(C2CC2)cc(-c2ccco2)c1C#N | 1.38 ± 0.23 | 1.09 ± 0.09 | 1.02 ± 0.08 | 0.937 ± 0.026 | 1.16 ± 0.12 | 1.17 ± 0.12 | 1 (active)
25 | Cc1cc(Cl)ccc1OCCCC(=O)NO | 0.745 ± 0.091 | 0.794 ± 0.039 | 1.19 ± 0.028 | 0.234 ± 0.014 | 0.449 ± 0.084 | 0.553 ± 0.12 | 0.986 (active)
26 | CCN(CC)Cc1cc(Nc2ccnc3cc(Cl)ccc23)ccc1O.Cl.Cl.O.O | 0.606 ± 0.026 | 0.671 ± 0.054 | 0.944 ± 0.068 | 1.39 ± 0.23 | 1.22 ± 0.24 | 1.16 ± 0.46 | 0.931 (active)
27 | COc1cc(C=Nc2ccc(-c3ccc(N=Cc4cc(OC)c(OC)cc4[N+](=O)[O-])cc3)cc2)c([N+](=O)[O-])cc1OC | 0.742 ± 0.19 | 1.02 ± 0.065 | 1.02 ± 0.1 | 0.769 ± 0.1 | 1.03 ± 0.084 | 1.01 ± 0.41 | 1.01 (active)
